Assay [1] is described as follows: Nuclear factor erythroid 2-related factor 2/antioxidant responsive element (Nrf2/ARE) small molecule agonists: luciferase reporter gene qHTS assay in human keratinocytes (AID 1919969). Note: nearly all actives have a fitted effect of over 35% in size. For orientation: A reporter such as luciferase makes a cellular process visible.
The target of assay [2] is Gonadotropin-releasing hormone receptor (Homo sapiens) (UniProt P30968). The assay is described as follows: Human gonadotropin-releasing hormone receptor (GnRHR) small molecule agonists, calcium flux assay in GnRHR-HEK293 cells (AID 1920063). Note: nearly all actives have a fitted effect of over 35% in size. The gist of the method: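 Calcium-dye fluorescence, Ex/Em=480/540, recorded every 1 sec over 3 min after compound addition to GnRHR-HEK293 cells. Cells had been seeded 18 hours earlier and dye-loaded for 1 hour at 37 C. Fifteen concentrations, triplicates.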
A general note: A change in cytosolic calcium serves as a functional read-out for many receptors and channels.

In assay [3] the target is KiSS-1 receptor (Homo sapiens) (UniProt Q969F8). Kind of assay: Human kisspeptin (KISS1R) small molecule agonists, calcium flux assay in KISS1R-HEK293 cells (AID 1920064; active = well fitted activation curve with a large enough effect in the repeat runs). The gist of the method:
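Calcium flux read-out: kinetic fluorescence at Ex/Em=480/540, 1 s intervals over 3 min, after pin-tool compound addition to dye-loaded KISS1R-HEK293 cells. Fifteen concentrations, triplicates.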

Assay [4] can be described thus: G protein-coupled receptor (GPCR) small molecule agonists, calcium flux assay: HEK293 wild type cell line counter screen (AID 1920065). Summed up:
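Agonist mode; 18 h seeding at 37 C, 1 h dye load at 37 C; compounds pinned from DMSO, ATP as positive control; kinetic fluorescence 480/540 nm, 3 min, 1 s reads; 15 concentrations, triplicate.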

The nature of assay [5]: p53 small molecule agonists, cell-based qHTS assay with human liver microsomes: qHTS cell viability counter screen (AID 1963579). Note: nearly all actives have a fitted effect of over 45% in size. Note: potency is the fitted concentration of half-maximal effect. The gist of the method: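 Tox21 library compounds, delivered from DMSO stocks, were tested on p53RE-bla cells together with 0.5 mg/mL human liver microsomes and 0.5 mg/mL NADPH (final) over 16 h at 37 C; CellTiter-Glo luminescence served as the cytotoxicity measure.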
A general note: In qHTS, concentration-response curves come from the screen itself.

A short description of assay [6]: p53 small molecule agonists, cell-based qHTS assay: qHTS cell viability counter screen (AID 1963581). Note: nearly all actives have a fitted effect of over 45% in size. The gist of the method: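 Cytotoxicity read-out: ATP-based luminescence (CellTiter-Glo, 30 min RT) measured in the same wells as the p53 reporter assay, HCT-116 p53RE-bla cells, 16 h compound exposure at 37 C.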
Assay [7] deals with 5-hydroxytryptamine receptor 2A (Homo sapiens) (UniProt P28223). Kind of assay: 5-hydroxytryptamine receptor 2A (HTR2A) small molecule agonists, cell-based qHTS assay (AID 1963587). Note: nearly all actives have a fitted effect of over 30% in size. Summed up: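 CHO cells stably expressing human HTR2A, plated 18 h, loaded with calcium dye 1 h at 37 C. Agonist mode: compounds added and intracellular calcium fluorescence recorded kinetically for 2 min at 1 sec intervals.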

For assay [8], the target named is Muscarinic acetylcholine receptor M1 (Homo sapiens) (UniProt P11229). The assay is described as follows: Cholinergic receptor muscarinic 1 (CHRM1) small molecule antagonists, cell-based qHTS assay (AID 1963588). Note: nearly all actives have a fitted effect of over 40% in size. Summed up:
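Compounds were tested at 15 concentrations in three independent runs. Dye-loaded CHRM1-CHO cells were exposed 5 min at room temperature before stimulation by acetylcholine added at 50nM. Intracellular calcium was read kinetically on FDSS for 3 min.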

The target is the same in assay [9]. The assay is described as follows: Cholinergic receptor muscarinic 1 (CHRM1) small molecule agonists, cell-based qHTS assay (AID 1963589). Note: nearly all actives have a fitted effect of over 35% in size. The gist of the method:
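Calcium flux read-out: kinetic fluorescence at 1 sec intervals after pin-tool compound addition to dye-loaded CHRM1-CHO cells (human M1). Agonist mode; 15 concentrations tested in triplicate independent runs.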

A short description of assay [10]: cAMP Responsive Elements (CRE) small molecule agonists, cell-based qHTS assay (AID 1963590). Summed up: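 Beta-lactamase reporter readout: LiveBLAzer B/G FRET substrate, 2 h at room temperature, added after 3 h compound treatment of CRE-bla HEK 293T cells at 37 C/5% CO2.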
Assay [11] in a line: cAMP Responsive Elements (CRE) small molecule antagonists, cell-based qHTS assay (AID 1963591; active = well fitted inhibition curve with a large enough effect in the signal ratio in the repeat runs, not every such curve was filed as active; the % refers to the signal ratio). Summed up:
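HEK293T CRE-bla; 18 h preincubation; compound pin-transfer; NKH477 0.25 uM final, 3 h, 37 C; LiveBLAzer FRET substrate 2 h RT.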

The target of assay [12] is Beta-2 adrenergic receptor (Homo sapiens) (UniProt P07550). The assay is described as follows: Adrenergic beta2 receptor (ADRB2) small molecule antagonists, cell-based qHTS assay (AID 1963592). Note: series mostly up to about 92 µM; nearly all actives have a fitted effect of over 50% in size. The gist of the method: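 Assay format: CHO-ADRB2 cells, 18-20hr seeding at 37C/5% CO2, then compound plus 1nM isoproterenol agonist mix for 0.5hr RT. Homogeneous time-resolved fluorescence cAMP detection after 1hr, expressed as 665/615 nm ratio.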

Assay [13] concerns the target D(2) dopamine receptor (Homo sapiens) (UniProt P14416). Kind of assay: Dopamine D2 receptor (DRD2) small molecule agonists, cell-based qHTS assay (AID 1963594). Note: nearly all actives have a fitted effect of over 35% in size. The gist of the method:
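HEK293 cells stably expressing human DRD2, pre-treated with PDE inhibitor Ro20-1724 (0.1 mM final) and compound 10 min at room temperature, then stimulated with NKH477 (200nM […]) for 30 min. cAMP read by HTRF (665/620 nm).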

The target is the same in assay [14]. Kind of assay: Dopamine D2 receptor (DRD2) small molecule antagonists, cell-based qHTS assay (AID 1963595; active = well fitted inhibition curve with a large enough effect in the signal ratio in the repeat runs, with a control signal flat; the % refers to the signal ratio). Summed up: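 Readout: HTRF cAMP, cAMP-d2 competing with cellular cAMP for anti-cAMP cryptate, read after 1 h. Cells: DRD2-HEK293. Conditions: 0.1 mM Ro20-1724, 12 nM quinpirole, 200 nM NKH477, 30 min RT.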
A short description of assay [15]: p53 small molecule agonists, cell-based qHTS assay with rat liver microsomes: qHTS cell viability counter screen (AID 1963580). Note: nearly all actives have a fitted effect of over 45% in size. The gist of the method: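 Cytotoxicity counter screen: intracellular ATP measured by CellTiter-Glo luminescence in the same wells as the beta-lactamase reporter read, on HCT-116 p53RE-bla cells exposed 16 h at 37 C to compounds with rat liver microsomes and NADPH, each 0.5 mg/mL final.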

Assay [16] concerns the target Beta-2 adrenergic receptor (Homo sapiens) (UniProt P07550). The assay is described as follows: Adrenergic beta2 receptor (ADRB2) small molecule agonists, cell-based qHTS assay (AID 1963593).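 Note: CHO cells stably overexpressing human ADRB2.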 Summed up:
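CHO cells stably over-expressing ADRB2 were plated overnight at 37C, then dosed with compounds plus a stimulation mix containing 100uM IBMX and 25uM Ro-20-1724 for 0.5hr at room temperature. cAMP was measured by HTRF competition, 1hr.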

The target in assay [17] is 5-hydroxytryptamine receptor 2A (Homo sapiens) (UniProt P28223). Kind of assay: 5-hydroxytryptamine receptor 2A (HTR2A) small molecule antagonists, cell-based qHTS assay (AID 1963586). Note: nearly all actives have a fitted effect of over 45% in size. The gist of the method: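 CHO cells stably expressing human HTR2A were plated for 18 h at 37 C, then loaded with calcium dye for 1 h. Compounds were preincubated 5 min at room temperature before DOI (4 nM solution) was added. Kinetic fluorescence was read for 3 min.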

Our source for the Potency values is PubChem BioAssay (Tox21).

Records with an inconclusive call do not appear. Calls of active or inactive are those of the source. Unless noted, calls come from the whole dose curve.

Beta-2 adrenergic receptor (Homo sapiens), sequence (P07550 whole entry, looked up): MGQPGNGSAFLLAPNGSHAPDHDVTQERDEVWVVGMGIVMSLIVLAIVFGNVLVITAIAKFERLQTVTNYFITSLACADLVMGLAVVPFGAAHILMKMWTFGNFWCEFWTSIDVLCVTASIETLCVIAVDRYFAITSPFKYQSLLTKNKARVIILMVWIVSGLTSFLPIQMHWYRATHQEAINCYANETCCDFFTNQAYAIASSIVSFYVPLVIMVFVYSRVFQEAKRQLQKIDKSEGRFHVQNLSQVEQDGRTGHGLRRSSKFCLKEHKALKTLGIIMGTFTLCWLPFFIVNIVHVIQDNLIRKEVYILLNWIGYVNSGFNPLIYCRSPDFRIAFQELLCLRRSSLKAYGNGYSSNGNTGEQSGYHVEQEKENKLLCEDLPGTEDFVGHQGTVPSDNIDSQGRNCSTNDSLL
KiSS-1 receptor (Homo sapiens), sequence (Q969F8 whole entry, looked up): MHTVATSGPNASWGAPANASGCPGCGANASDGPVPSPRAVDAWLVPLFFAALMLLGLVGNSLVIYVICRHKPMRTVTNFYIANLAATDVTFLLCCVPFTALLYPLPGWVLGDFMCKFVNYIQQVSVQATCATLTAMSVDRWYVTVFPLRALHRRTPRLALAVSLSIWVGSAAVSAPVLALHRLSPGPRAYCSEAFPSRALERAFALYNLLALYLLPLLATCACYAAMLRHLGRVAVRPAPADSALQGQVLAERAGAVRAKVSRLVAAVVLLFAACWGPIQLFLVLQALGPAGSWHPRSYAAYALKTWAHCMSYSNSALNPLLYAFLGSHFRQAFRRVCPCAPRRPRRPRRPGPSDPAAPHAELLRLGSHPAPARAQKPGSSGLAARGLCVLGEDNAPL
D(2) dopamine receptor (Homo sapiens), sequence (P14416 whole entry, looked up): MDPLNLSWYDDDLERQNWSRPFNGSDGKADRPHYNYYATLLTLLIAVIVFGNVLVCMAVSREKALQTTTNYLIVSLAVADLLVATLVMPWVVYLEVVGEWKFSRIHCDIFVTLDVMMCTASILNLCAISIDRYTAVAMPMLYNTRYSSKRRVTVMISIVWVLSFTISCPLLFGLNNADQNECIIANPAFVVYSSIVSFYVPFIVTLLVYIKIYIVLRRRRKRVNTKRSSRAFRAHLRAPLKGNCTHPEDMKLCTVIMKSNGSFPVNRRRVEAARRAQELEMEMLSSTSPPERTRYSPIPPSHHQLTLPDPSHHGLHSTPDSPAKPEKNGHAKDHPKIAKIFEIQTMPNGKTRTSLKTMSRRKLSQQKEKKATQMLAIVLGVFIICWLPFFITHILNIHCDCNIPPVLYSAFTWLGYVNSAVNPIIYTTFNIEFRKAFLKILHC
Muscarinic acetylcholine receptor M1 (Homo sapiens), sequence (P11229 whole entry, looked up): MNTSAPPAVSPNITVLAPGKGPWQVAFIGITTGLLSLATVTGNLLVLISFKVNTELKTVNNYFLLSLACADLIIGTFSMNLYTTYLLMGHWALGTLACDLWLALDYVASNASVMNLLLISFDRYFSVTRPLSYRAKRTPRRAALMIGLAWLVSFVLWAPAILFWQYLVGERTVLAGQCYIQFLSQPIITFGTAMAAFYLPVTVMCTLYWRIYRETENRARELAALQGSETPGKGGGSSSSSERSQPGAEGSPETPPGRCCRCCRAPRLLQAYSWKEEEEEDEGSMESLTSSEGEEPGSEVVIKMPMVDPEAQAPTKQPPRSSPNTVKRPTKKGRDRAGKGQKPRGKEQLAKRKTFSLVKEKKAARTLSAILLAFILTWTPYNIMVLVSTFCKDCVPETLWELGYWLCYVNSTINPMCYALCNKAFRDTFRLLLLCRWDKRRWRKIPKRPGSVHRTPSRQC
Gonadotropin-releasing hormone receptor (Homo sapiens), sequence (P30968 whole entry, looked up): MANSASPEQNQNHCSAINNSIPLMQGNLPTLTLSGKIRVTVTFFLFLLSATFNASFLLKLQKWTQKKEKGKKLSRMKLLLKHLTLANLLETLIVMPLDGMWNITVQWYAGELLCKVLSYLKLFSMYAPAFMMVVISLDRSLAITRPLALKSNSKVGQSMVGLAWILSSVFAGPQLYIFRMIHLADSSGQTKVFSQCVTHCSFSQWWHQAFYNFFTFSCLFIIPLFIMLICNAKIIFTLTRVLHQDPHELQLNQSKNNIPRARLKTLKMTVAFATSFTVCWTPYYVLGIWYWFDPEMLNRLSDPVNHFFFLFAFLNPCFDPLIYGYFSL
5-hydroxytryptamine receptor 2A (Homo sapiens), sequence (P28223 whole entry, looked up): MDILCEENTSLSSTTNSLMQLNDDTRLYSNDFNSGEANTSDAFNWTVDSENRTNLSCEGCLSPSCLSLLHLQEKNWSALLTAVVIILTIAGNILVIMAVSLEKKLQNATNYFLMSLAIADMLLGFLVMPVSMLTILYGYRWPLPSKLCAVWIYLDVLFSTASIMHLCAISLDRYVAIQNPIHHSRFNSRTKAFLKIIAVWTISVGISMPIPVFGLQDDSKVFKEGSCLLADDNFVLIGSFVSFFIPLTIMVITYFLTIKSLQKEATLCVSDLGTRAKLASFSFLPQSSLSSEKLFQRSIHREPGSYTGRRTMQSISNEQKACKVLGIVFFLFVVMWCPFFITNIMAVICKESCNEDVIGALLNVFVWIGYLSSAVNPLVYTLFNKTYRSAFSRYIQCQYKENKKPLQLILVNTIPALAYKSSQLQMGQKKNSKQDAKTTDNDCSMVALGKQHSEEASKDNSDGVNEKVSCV

Turning to `CN(C)c1ccc(O)c2c1C[C@H]1C[C@H]3[C@H](N(C)C)C(=O)C(C(N)=O)=C(O)[C@@]3(O)C(=O)C1=C2O`, the Potency entry in [1], in [2], in [3], in assay [4], in assay [5] and in [6] was “inactive” each time. Besides, the Potency entry in [7], in assay [8], in assay [9], in assay [10], in assay [11] and in [12] was “inactive” in each case. Further, the Potency entry in assay [13] and in assay [14] was “inactive” throughout.
In the case of `CC(CC(=O)Cl)CC(C)(C)C` (centres undefined), the Potency result in [1], in assay [2], in [3], in assay [4], in [15] and in assay [6] was “inactive” each time. The Potency result in assay [7], in assay [8], in [9], in assay [10], in assay [11] and in [12] was “inactive” in each case. In addition, the Potency entry in assay [16], in assay [13] and in assay [14] was “inactive” throughout.
`CCOC(C)OCC`: the Potency entry in assay [1], in assay [2], in assay [3], in assay [4], in assay [5] and in assay [15] was “inactive” throughout. Besides, the Potency result in [17], in assay [8], in assay [9], in [10], in [11] and in [12] was “inactive” in each case. The Potency entry in assay [16], in assay [13] and in [14] was “inactive” in each case.
Take `N[C@@H]1CONC1=O`: the Potency entry in assay [1], in [2], in [3], in assay [4], in assay [5] and in assay [6] was “inactive” throughout. Also, the Potency result in [17], in assay [7], in assay [8], in [9], in [10] and in [11] was “inactive” in each case. In addition, the Potency result in [12], in assay [16], in [13] and in [14] was “inactive” in each case.
Regarding `COC(=O)CCSCCC(=O)OC`, the Potency result in assay [1], in assay [2], in assay [3], in [4], in assay [5] and in [15] was “inactive” throughout. Further, the Potency entry in assay [17], in assay [7], in assay [8], in assay [9], in [11] and in [12] was “inactive” each time. Besides, the Potency result in [16], in [13] and in assay [14] was “inactive” throughout.
As for `CN(C)c1ccc(C2(c3ccc(N(C)C)cc3)OC(=O)c3cc(N(C)C)ccc32)cc1`, the Potency entry in [1], in [2], in assay [3], in assay [4], in assay [6] and in [17] was “inactive” throughout. Also, the Potency entry in assay [7], in assay [9], in assay [10], in assay [11], in assay [12] and in [13] was “inactive” each time. In addition, the Potency result in assay [14] is “inactive”. In assay [5], the Potency was 18.2 µM (active).
